In PubChem BioAssay (NCI):
The panel holds about 83,000 compounds, 20% with a hit somewhere; the sample as a whole holds those more often.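 96-well plates, one dose, 48 hours. Percent growth reported; active if below 10.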 A number with no mark means an inactive call. Activity calls are given as the source filed them.

Legend:
Assay in all cases: NCI-60 one-dose screen, 48 h (100 = growth as untreated, 0 = no growth, -100 = all killed)
Settings in all cases: 10 µM unless noted
SK-MEL-2 melanoma = test system: SK-MEL-2 melanoma
EKVX NSCLC = test system: EKVX NSCLC
SN12C renal = test system: SN12C renal
UO-31 renal = test system: UO-31 renal
TK-10 renal = test system: TK-10 renal
ACHN renal = test system: ACHN renal
CAKI-1 renal = test system: CAKI-1 renal
A498 renal = test system: A498 renal
CCRF-CEM leukemia = test system: CCRF-CEM leukemia
MOLT-4 leukemia = test system: MOLT-4 leukemia
SR leukemia = test system: SR leukemia
RPMI-8226 leukemia = test system: RPMI-8226 leukemia
OVCAR-8 ovarian = test system: OVCAR-8 ovarian
OVCAR-5 ovarian = test system: OVCAR-5 ovarian
OVCAR-4 ovarian = test system: OVCAR-4 ovarian
SK-OV-3 ovarian = test system: SK-OV-3 ovarian
IGROV1 ovarian = test system: IGROV1 ovarian
OVCAR-3 ovarian = test system: OVCAR-3 ovarian
HS 578T breast = test system: HS 578T breast
NCI/ADR-RES ovarian = test system: NCI/ADR-RES ovarian

| SMILES | growth (SK-MEL-2 melanoma) | growth (EKVX NSCLC) | growth (SN12C renal) | growth (UO-31 renal) | growth (TK-10 renal) | growth (ACHN renal) | growth (CAKI-1 renal) | growth (A498 renal) | growth (CCRF-CEM leukemia) | growth (MOLT-4 leukemia) | growth (SR leukemia) | growth (RPMI-8226 leukemia) | growth (OVCAR-8 ovarian) | growth (OVCAR-5 ovarian) | growth (OVCAR-4 ovarian) | growth (SK-OV-3 ovarian) | growth (IGROV1 ovarian) | growth (OVCAR-3 ovarian) | growth (HS 578T breast) | growth (NCI/ADR-RES ovarian) |
| --- | --- | --- | --- | --- | --- | --- | --- | --- | --- | --- | --- | --- | --- | --- | --- | --- | --- | --- | --- | --- |
| CNC(=O)c1ccccc1Nc1nc(Nc2cc(OC)c(OC)c(OC)c2)ncc1Br | -77.4% (active) | -10.4% (active) | -40.7% (active) | -17.6% (active) | -31.4% (active) | 12.5% | 2.5% (active) | -88.4% (active) | 71.3% | 66.3% | 6.27% (active) | 41.5% | -20.3% (active) | 13.3% | -34.5% (active) | -77.2% (active) | 4.34% (active) | -6.51% (active) | -3.22% (active) | -10.7% (active) |
| C#COc1cccc(Nc2ncnc3cc(NC(=O)[C@@H](C)Cl)ccc23)c1 | 27.4% [6.25 µM] | 36.7% [6.25 µM] | 22% [6.25 µM] | 29.2% [6.25 µM] | 10.6% [6.25 µM] | 20.8% [6.25 µM] | 19.4% [6.25 µM] | 11.8% [6.25 µM] | 3.09% [6.25 µM] (active) | 11.4% [6.25 µM] | 1.44% [6.25 µM] (active) | -6.79% [6.25 µM] (active) | 11.9% [6.25 µM] | 25% [6.25 µM] | 52.8% [6.25 µM] | -5.9% [6.25 µM] (active) | 8.48% [6.25 µM] (active) | -6.96% [6.25 µM] (active) | 17.4% [6.25 µM] | 6.35% [6.25 µM] (active) |
| O=C(CI)NC(=O)NC(=O)NCc1ccccc1 | 69.4% | 93.6% | 33% | -20.6% (active) | 74.7% | -45.5% (active) | 5.31% (active) | 91.2% | -23.8% (active) | -24.5% (active) | -5.93% (active) | 29.4% | 56.3% | 44.3% | 30.3% | 104% | 21.1% | -55.9% (active) | 102% | 71% |
| O=C1c2cccc3cccc(c23)C(=O)N1C/C=C/c1ccc2c3c(cccc13)C(=O)N(CCO)C2=O | 90.7% | 91.5% | 75.7% | 48.1% | 98.7% | 34.1% | 63.1% | 74.7% | 83.3% | 80% | 67.1% | 74% | 69.6% | 79.2% | 40.1% | 72.3% | 78.7% | 87.9% | 61.6% | 80.2% |
| COc1cccc(NCc2nnc(Nc3ccc(Cl)cc3)c3ccccc23)c1 | -34.4% (active) | -0.284% (active) | 14.5% | -42.5% (active) | -40.9% (active) | -5.35% (active) | 9.01% (active) | -26.8% (active) | -4.42% (active) | -27.2% (active) | -24.5% (active) | -28.1% (active) | 3.02% (active) | 8.44% (active) | 17.2% | -11.9% (active) | 1.51% (active) | -53.6% (active) | 0.542% (active) | -5.42% (active) |
| CCOC(=O)c1cc(C(=O)c2cc(OC)c(OC)c(OC)c2)n2ccccc12 | 40.4% | 42% | 54% | 50.6% | 49.3% | 58.4% | 38.9% | -1.31% (active) | 17% | 24.3% | 23.9% | 23.2% | 33.2% | 71.5% | 67.9% | 22.3% | 49.6% | -5.59% (active) | 40.1% | 10.7% |
| COc1ccc(Nc2ncccc2/C=C/C(=O)c2cc(OC)c(OC)c(OC)c2)cc1 | -37.6% (active) | 60.8% | -18.1% (active) | -79.6% (active) | -14.6% (active) | -83.4% (active) | -23.6% (active) | 64.6% | -10.4% (active) | -11.7% (active) | -22.4% (active) | -25.3% (active) | -33.8% (active) | -15.4% (active) | 29% | 64.6% | -2.98% (active) | -88.2% (active) | 37.8% | 14% |
| CCN1CCN(CC(=O)Nc2nc3ccc(NCc4ccc(F)cc4)cc3s2)CC1 | 106% | 86.6% | 88.5% | 75.6% | 105% | 94.7% | 89.9% | 95.2% | 87% | 84.8% | 80.2% | 77.3% | 95.6% | 94.8% | 84% | 105% | 103% | 99.4% | 92.9% | 92.2% |
| CCN1C2CCC1/C(=C\c1ccc(F)cc1)C(=O)/C2=C/c1ccc(F)cc1 | 58.9% | 57.2% | 44.5% | 53.6% | 74.2% | 48.6% | 66.4% | 58.7% | 18.2% | 13.9% | 24.5% | 18.5% | 12.5% | 73.4% | 47.3% | 62% | 45.7% | 11% | 66.3% | 17.4% |
| N#CC1=C(N)Oc2ccc3ccccc3c2C1c1ccc([N+](=O)[O-])cc1 (stereo not given) | 93.9% | 65.8% | 90.4% | 51.1% | 156% | 76.8% | 52.8% | 84.8% | 63.7% | 68.6% | 77.3% | 83% | 85.7% | 108% | 69.3% | 83.4% | 50.6% | 79.4% | 90.2% | 94.6% |
| O=C(/C=C/c1cccc(Cl)c1Cl)Nc1ncc(Cc2ccccc2Cl)s1 | 44.7% | 55.7% | 56.9% | 44.6% | 84.2% | 46.4% | 48% | 39.6% | 21.5% | 50.6% | 19.1% | 35.4% | 73.6% | 80.1% | 70.2% | 70.4% | 39.3% | 11.3% | 38% | 31% |
| COc1ccccc1C(=O)Nc1cccc(NC(=O)c2ccoc2C)c1 | 10.3% | 71% | 43.3% | 49.6% | 44.7% | 52.1% | 40.6% | 47.1% | 10.9% | 25% | 15.5% | 20.7% | 40.4% | 85.3% | 77.7% | 66.1% | 41.6% | 15% | 40.2% | 9.85% (active) |
| CCNc1nc(O)c(/C=C2\C=Nc3ncccc32)s1 | -48.7% (active) | 14.1% | 12.6% | 7.47% (active) | -3.75% (active) | 0.663% (active) | 20.6% | -54.2% (active) | 3.01% (active) | -6% (active) | 0.377% (active) | 29.1% | 6.27% (active) | 8.67% (active) | 19.5% | -10.3% (active) | 21.7% | -2.07% (active) | -15.1% (active) | 29.7% |
| CCOC(=O)c1c(C)nc2c(c1N)/C(=C/c1ccc(OC)cc1)C(=O)N2Cc1ccccc1 | 64.6% | 75.6% | 57.4% | 56.6% | 97.2% | 71.1% | 78.6% | 74.4% | 48.9% | 15.9% | 22.1% | 5.58% (active) | 50.4% | 126% | 51.5% | 90.5% | 73.3% | 41.7% | 69.5% | 52.4% |
| CCOC(=O)c1c(C)nc2ccccc2c1/C=C/c1ccccc1 | 71.7% | 63.6% | 88.3% | 60.7% | 92.5% | 72.7% | 59.5% | 76% | 45.8% | 23.6% | 60.3% | 42.2% | 53.8% | 97% | 65% | 91.5% | 75% | 79.6% | 94.8% | 24.8% |
| CC(=O)c1ccc(Nc2nccc(-c3ccc4ccccc4c3)n2)cc1 | 91.7% | 96.5% | 101% | 86.1% | 87.2% | 98.8% | 104% | 1.1% (active) | 88.3% | 74.4% | 42.6% | 90% | 96.6% | 99.8% | 105% | 99.3% | 86.3% | 99.3% | 86.2% | 84% |
